Test results published in PubChem BioAssay (Tox21).
Values joined by “and” are separate entries in the source; they are usually repeats but may differ in a detail not shown here. Equal entries are not always repeated. Inconclusive results are not listed. Some structures have more than one record in an assay (separate samples or runs), and their calls can disagree. Active and inactive are the calls of the source. Unless noted, the call rests on the fitted dose curve; in most records, active means well fitted curve in the direction sought with a large enough effect in the repeat runs; inconclusive means weak or mixed curves; inactive means no such curve, though single readings can be large; an effect the other way counts as inactive or inconclusive.

Experiments:
[1] = target: Luciferin 4-monooxygenase (Photinus pyralis) (UniProt P08659); experiment: qHTS assay to identify small molecule inhibitors of firefly luciferase (AID 1224835); further: nearly all actives have a fitted effect of over 25% in size; further: potency means the concentration at half of the fitted maximal effect; conditions: purified P. pyralis luciferase, luminescence inhibition; series mostly up to 115 µM
Summary of the method: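 Quantitative HTS format; KM concentrations of both substrates. Purified P. pyralis FLuc activity quantified from luminescence images.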

[2] = qHTS assay to identify small molecule agonists of the constitutive androstane receptor (CAR) signaling pathway - cell viability counter screen (AID 1224836); conditions: HepG2-CYP2B6-hCAR viability, CellTiter-Fluor, 23 h, PK11195 added to every well; series mostly up to 92.4 µM; further: nearly all actives have a fitted effect of over 45% in size; further: potency means the concentration at half of the fitted maximal effect
Summary of the method: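 HepG2-CYP2B6-hCAR, 2500 cells/well, 4 h pre-incubation; cpd 15 conc + PK11195 0.75 uM final; 23 h, 37 C/5% CO2; CellTiter-Fluor, fluorescence.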

[3] = qHTS assay to identify small molecule antagonists of the constitutive androstane receptor (CAR) signaling pathway - cell viability counter screen (AID 1224837); conditions: HepG2-CYP2B6-hCAR viability, CellTiter-Fluor, 23 h, co-treated with 50 nM CITCO; series mostly up to 92.4 µM; further: nearly all actives have a fitted effect of over 45% in size; further: potency means the concentration at half of the fitted maximal effect
Summary of the method: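 Multiplexed cytotoxicity read-out for the CAR antagonist screen: double-stable HepG2-CYP2B6-hCAR cells co-treated with 50 nM CITCO (final) and compound over 15 concentrations, incubated 23 hr, then assessed by CellTiter-Fluor fluorescence.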

[4] = target: Nuclear receptor subfamily 1 group I member 3 (Homo sapiens) (UniProt Q14994); experiment: qHTS assay to identify small molecule antagonists of the constitutive androstane receptor (CAR) signaling pathway (AID 1224838); conditions: HepG2-CYP2B6-hCAR luciferase, CITCO-stimulated, 24 h; series mostly up to 92.4 µM; further: nearly all actives have a fitted effect of over 40% in size; further: potency means the concentration at half of the fitted maximal effect
Summary of the method: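 Compounds were titrated across 15 concentrations onto HepG2 cells double-stably expressing hCAR and a CYP2B6-2.2kb reporter, together with 50 nM CITCO (final). After 24 h at 37 C, luciferase activity was measured by luminescence.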

[5] = target: Nuclear receptor subfamily 1 group I member 3 (Homo sapiens) (UniProt Q14994); experiment: qHTS assay to identify small molecule agonists of the constitutive androstane receptor (CAR) signaling pathway (AID 1224839); conditions: HepG2 hCAR CYP2B6-luciferase, agonist mode, 24 h; series mostly up to 92.4 µM; further: nearly all actives have a fitted effect of over 15% in size; further: potency means the concentration at half of the fitted maximal effect;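 on activation: HepG2 cells stably carrying human CAR and a CYP2B6 luciferase reporter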
Summary of the method: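 HepG2-CYP2B6-hCAR cells, 2500/well, 4 h pre-incubation; compounds 15 conc.; PK11195 0.75 uM final; 24 h, 37 C/5% CO2; ONE-Glo luciferase read.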

[6] = qHTS assay to identify small molecule antagonists of the estrogen related receptor signaling pathway with the pleiotropic PPARgamma coactivator (PGC) from Tox21 10K library - cell viability counter screen (AID 1224840; active means well fitted cell-killing curve with a large enough effect in the repeat runs, not every such curve was filed as active; further: nearly all actives have a fitted effect of over 40% in size; further: potency means the concentration at half of the fitted maximal effect); conditions: PGC/ERR reporter cells viability, CellTiter-Fluor, 17.5 h; series mostly up to 92.4 µM
Summary of the method: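 Step one, plate 2,000 PGC/ERR cells per well; step two, incubate 6 h at 37 C/5% CO2; step three, pin-transfer compounds; step four, incubate 17.5 h; step five, add CellTiter-Fluor and read fluorescence after 30 min.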

[7] = target: Thyrotropin receptor (Homo sapiens) (UniProt P16473); experiment: qHTS assay to identify small molecule agonists of the thyroid stimulating hormone receptor (TSHR) signaling pathway (AID 1224843; calls by dose curve; further: nearly all actives have a fitted effect of over 45% in size); conditions: TSHR-HEK293 cells, cAMP HTRF, agonist mode, 30 min; series mostly up to 92.4 µM
Summary of the method: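 TSHR-expressing HEK293 cells (800 per well) were exposed to compounds for 30 min at room temperature. cAMP was then detected by HTRF competition with cAMP-d2 and anti-cAMP cryptate, read after 1 h at room temperature. Fifteen concentrations, triplicate.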

[8] = qHTS assay to identify small molecule antagonists of the estrogen related receptor signaling pathway with the pleiotropic PPARgamma coactivator (PGC) from Tox21 10K library (AID 1224841; call rule not given here; further: actives are mostly falling curves and most rising ones were filed inactive; nearly all actives have a fitted effect of over 50% in size; further: potency means the concentration at half of the fitted maximal effect); conditions: PGC/ERR reporter cell line, ONE-Glo luciferase, 18 h; series mostly up to 92.4 µM
Summary of the method: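 Antagonism in this quantitative HTS is taken from loss of luciferase signal in PGC/ERR cells. Cells (2,000/well) are treated with compounds in DMSO after a 6 h settling period and read by One-Glo luminescence after 18 h.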

[9] = qHTS assay to identify small molecule agonists of the estrogen related receptor signaling pathway with the pleiotropic PPARgamma coactivator (PGC) from Tox21 10K library (AID 1224842); conditions: PGC/ERR reporter cell line, luciferase ONE-Glo, 18 h; series mostly up to 92.4 µM; further: nearly all actives have a fitted effect of over 15% in size; further: potency means the concentration at half of the fitted maximal effect
Summary of the method: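 PGC/ERR reporter cells (NTP line) were seeded 2,000 per well, rested 6 h at 37 C/5% CO2, then pin-dosed with compounds in DMSO for 18 h at 37 C; luciferase read by One-Glo luminescence after 30 min at room temperature.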
On the % scale 0 is the no-effect control and ±100 the full control effect.

Chain of Thyrotropin receptor (Homo sapiens) (P16473 whole entry, looked up): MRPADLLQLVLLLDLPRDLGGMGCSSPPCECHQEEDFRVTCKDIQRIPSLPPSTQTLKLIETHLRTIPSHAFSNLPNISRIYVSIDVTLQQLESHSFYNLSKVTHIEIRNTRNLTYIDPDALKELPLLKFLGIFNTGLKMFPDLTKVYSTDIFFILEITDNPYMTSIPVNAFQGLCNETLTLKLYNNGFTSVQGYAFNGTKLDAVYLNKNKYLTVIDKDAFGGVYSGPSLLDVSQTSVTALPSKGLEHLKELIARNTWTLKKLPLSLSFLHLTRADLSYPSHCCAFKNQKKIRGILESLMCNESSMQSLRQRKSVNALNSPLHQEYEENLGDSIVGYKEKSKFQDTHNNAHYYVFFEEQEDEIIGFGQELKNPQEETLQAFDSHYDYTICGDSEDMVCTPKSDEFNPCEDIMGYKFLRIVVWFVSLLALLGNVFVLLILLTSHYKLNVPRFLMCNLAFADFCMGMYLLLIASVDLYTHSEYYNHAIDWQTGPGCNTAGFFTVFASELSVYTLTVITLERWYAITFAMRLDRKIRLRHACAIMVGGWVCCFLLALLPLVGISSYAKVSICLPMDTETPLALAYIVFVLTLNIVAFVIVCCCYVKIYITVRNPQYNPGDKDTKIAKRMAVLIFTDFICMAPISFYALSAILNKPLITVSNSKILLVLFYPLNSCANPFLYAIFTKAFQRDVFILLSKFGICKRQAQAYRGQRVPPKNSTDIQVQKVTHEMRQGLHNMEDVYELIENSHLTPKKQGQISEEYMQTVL
Chain of Luciferin 4-monooxygenase (Photinus pyralis) (P08659 whole entry, looked up): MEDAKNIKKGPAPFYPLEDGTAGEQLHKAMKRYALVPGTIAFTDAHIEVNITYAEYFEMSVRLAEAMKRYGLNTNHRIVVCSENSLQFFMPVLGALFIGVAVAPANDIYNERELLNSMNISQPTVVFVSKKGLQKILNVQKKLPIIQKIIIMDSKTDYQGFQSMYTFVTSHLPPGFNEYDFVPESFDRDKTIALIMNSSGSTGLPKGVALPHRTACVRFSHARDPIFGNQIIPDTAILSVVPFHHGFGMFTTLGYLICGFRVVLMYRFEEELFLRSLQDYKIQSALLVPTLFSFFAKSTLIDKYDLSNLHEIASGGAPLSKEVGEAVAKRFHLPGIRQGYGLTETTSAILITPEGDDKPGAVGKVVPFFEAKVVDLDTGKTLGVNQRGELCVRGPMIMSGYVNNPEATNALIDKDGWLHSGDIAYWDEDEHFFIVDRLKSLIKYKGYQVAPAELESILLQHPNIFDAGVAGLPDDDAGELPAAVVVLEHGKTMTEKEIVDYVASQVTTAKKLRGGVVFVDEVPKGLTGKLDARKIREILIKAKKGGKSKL
Chain of Nuclear receptor subfamily 1 group I member 3 (Homo sapiens) (Q14994 whole entry, looked up): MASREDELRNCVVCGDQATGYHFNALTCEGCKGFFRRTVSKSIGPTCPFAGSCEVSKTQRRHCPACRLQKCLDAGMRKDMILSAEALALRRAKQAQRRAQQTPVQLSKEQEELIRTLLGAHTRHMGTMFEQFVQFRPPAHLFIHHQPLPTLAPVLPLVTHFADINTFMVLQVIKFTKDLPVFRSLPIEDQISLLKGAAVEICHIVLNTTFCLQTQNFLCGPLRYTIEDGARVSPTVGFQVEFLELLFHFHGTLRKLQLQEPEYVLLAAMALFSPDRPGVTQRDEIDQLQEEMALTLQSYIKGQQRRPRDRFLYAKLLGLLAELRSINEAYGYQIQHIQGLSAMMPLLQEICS

Cc1cc(C(C)(C)C)c(O)c(C(C)(C)C)c1
inactive: Potency [1] | Potency [2] | Potency [3] | Potency [4] | Potency [5] | Potency [6] | Potency [7]

CC(=O)C1=C(C)[C@@H]2C[C@@]3(C1)[C@H](C)CC[C@H]3C2(C)C
active: Potency [5] 40.3 µM and 27.3 µM
inactive: Potency [1] | Potency [2] | Potency [3] | Potency [4] | Potency [6] | Potency [7]

CCCOC(=O)c1cc(O)c(O)c(O)c1
active: Potency [9] 4.31 µM
inactive: Potency [2] | Potency [3] | Potency [4] | Potency [8] | Potency [7]
inactive and 19.3 µM (active): Potency [5]

COC(=O)/C=C/c1ccccc1
inactive: Potency [2] | Potency [3] | Potency [4] | Potency [5] | Potency [7]

CC(N)=O
inactive: Potency [1] | Potency [2] | Potency [3] | Potency [7]

CCCC(=O)c1ccccc1
inactive: Potency [1] | Potency [2] | Potency [3] | Potency [4] | Potency [5] | Potency [6] | Potency [8] | Potency [9] | Potency [7]

c1ccc2cc3c(ccc4ccccc43)cc2c1
inactive: Potency [2] | Potency [3] | Potency [4] | Potency [6] | Potency [7]
active: Potency [1] 5.66 µM and 8.94 µM

CCCCCCCCCCCCCCCCCl
inactive: activity change, negative = inhibition [1] 0.302% [at 23.6 µM] | viability change, negative = cytotoxic [2] -1.15% [at 19 µM] | activity change, negative = cytotoxicity [3] -1.23% [at 19 µM] | activity, negative = inhibition [4] -1.8% [at 19 µM] | viability change, negative = cytotoxic [6] 6.02% [at 19 µM] | activity, negative = inhibition [8] 65% [at 19 µM] | activation [9] 5.12% [at 19 µM] | activation [7] 0.927% [at 19 µM]

CC[C@@H](N)CO
inactive: Potency [1] | Potency [2] | Potency [3] | Potency [4] | Potency [5] | Potency [8] | Potency [9] | Potency [7]

CC(C)CCOC(=O)c1ccc(N(C)C)cc1
active: Potency [1] 3.47 µM
inactive: Potency [2] | Potency [3] | Potency [4] | Potency [6] | Potency [8] | Potency [7]

O=S(=O)(O)c1ccc2nc(-c3ccccc3)[nH]c2c1
active: Potency [1] 19 µM and 12.3 µM
inactive: Potency [2] | Potency [3] | Potency [4] | Potency [5] | Potency [6] | Potency [8] | Potency [9] | Potency [7]

CC(=O)OCC1=C(C(=O)O)N2C(=O)[C@@H](NC(=O)Cc3cccs3)[C@H]2SC1
inactive: Potency [1] | Potency [2] | Potency [3] | Potency [4] | Potency [5] | Potency [7]

CCn1c2ccccc2c2cc(N)ccc21
inactive: Potency [2] | Potency [3] | Potency [4] | Potency [6] | Potency [9] | Potency [7]

CCCCCC(=O)O[C@]1(C(C)=O)CC[C@H]2[C@@H]3CCC4=CC(=O)CC[C@]4(C)[C@H]3CC[C@@]21C
inactive: Potency [1] | Potency [4] | Potency [5] | Potency [8]
active: Potency [3] 48.2 µM | Potency [6] 54.1 µM

CC(=O)O[C@]1(C(C)=O)CC[C@H]2[C@@H]3C[C@H](C)C4=CC(=O)CC[C@]4(C)[C@H]3CC[C@@]21C
inactive: Potency [1] | Potency [2] | Potency [3] | Potency [4] | Potency [5] | Potency [7]

CC1=CC(=O)c2ccccc2C1=O
inactive: Potency [1] | Potency [6] | Potency [9]
active: Potency [4] 30.6 µM | Potency [8] 30.6 µM

CCN(CC)CCOc1ccc(/C(=C(\Cl)c2ccccc2)c2ccccc2)cc1
inactive: Potency [3] | Potency [4] | Potency [5]

CCCNC(C)C(=O)Nc1ccccc1C (centres undefined)
inactive: Potency [1] | Potency [2] | Potency [3] | Potency [4] | Potency [5] | Potency [7]

CN1C(=O)c2ccc([N+](=O)[O-])cc2C1=O
inactive: Potency [1] | Potency [2] | Potency [3] | Potency [4] | Potency [5] | Potency [6] | Potency [8] | Potency [7]

O=C1OC2(c3ccc(O)cc3Oc3cc(O)ccc32)c2ccccc21
inactive: Potency [1] | Potency [7]

c1ccc2n[nH]nc2c1
inactive: Potency [1] | Potency [2] | Potency [3] | Potency [4] | Potency [5] | Potency [6] | Potency [7]

CCc1ccc(C(c2ccc(CC)cc2)C(Cl)Cl)cc1
inactive: Potency [1] | Potency [2] | Potency [3] | Potency [4] | Potency [6]

CC(=O)CC(C)=O
inactive: Potency [1] | Potency [2] | Potency [3] | Potency [6] | Potency [8] | Potency [9] | Potency [7]

CCCCC/C=C/CC1CC(=O)OC1=O (centres undefined)
inactive: Potency [1] | Potency [2] | Potency [3] | Potency [4] | Potency [5] | Potency [6] | Potency [8] | Potency [7]

O=C(O)c1cccc(C(=O)O)c1
inactive: Potency [1] | Potency [2] | Potency [3] | Potency [6] | Potency [7]

NNCCc1ccccc1
inactive: Potency [2] | Potency [3] | Potency [4] | Potency [6] | Potency [7]
25.3 µM (active) and inactive: Potency [1]

CN(C)c1ccc(C(=C2C=CC(=[N+](C)C)C=C2)c2ccccc2)cc1
active: Potency [2] 11.9 µM [middle of 4 runs] | Potency [4] 4.73 µM [middle of 4 runs]
inactive: Potency [5]

O=C(Nc1ccccc1SSc1ccccc1NC(=O)c1ccccc1)c1ccccc1
active: Potency [1] 5.05 µM and 2.52 µM | Potency [3] 19.4 µM and 24.3 µM | Potency [4] 21.8 µM and 30.6 µM | Potency [6] 30.8 µM and 48.6 µM | Potency [8] 27.4 µM and 27.3 µM
inactive: Potency [7]

C#CC(C)(CC)OC(=O)c1ccccc1C(=O)O (centres undefined)
inactive: Potency [1] | Potency [2] | Potency [3] | Potency [4] | Potency [5] | Potency [6] | Potency [8] | Potency [7]

CC[C@]1(O)C[C@@H]2CN(CCc3c([nH]c4ccccc34)[C@@](C(=O)OC)(c3cc4c(cc3OC)N(C)[C@H]3[C@@](O)(C(=O)OC)[C@H](OC(C)=O)[C@]5(CC)C=CCN6CC[C@]43[C@@H]65)C2)C1
active: Potency [2] 1.19 µM and 2.98 µM | Potency [3] 2.66 µM and 4.22 µM
inactive: Potency [1] | Potency [7]
